Measured values taken from PubChem BioAssay.
Activity calls are given as the source filed them. Unless noted, how the calls were made is not given here.

What was measured:
[1] = A549 cell viability effects, profiling panel, calcein-AM fluorescence, 48 h, basal (AID 1162); settings: higher = more signal; further: test concentration not given here
[2] = adipocyte viability effects, profiling panel, cell-based, 3T3-L1 adipocytes, calcein-AM fluorescence, 48 h, basal (AID 1163); settings: 3T3-L1 adipocytes viability, higher = more signal; further: test concentration not given here
[3] = HepG2 cell viability effects, profiling panel, calcein-AM fluorescence, 48 h, basal (AID 1164); settings: higher = more signal; further: test concentration not given here
[4] = MM1S cell viability effects, profiling panel, calcein-AM fluorescence, 48 h, basal (AID 1165); settings: higher = more signal;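 further: viability of MM1S multiple myeloma cells under basal unstimulated conditions; test concentration not given here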
[5] = basal RPMI8226 viability, no added stimulus, profiling panel, cell-based, calcein-AM fluorescence, 48 h, PK04 Diversity Set (AID 1166); settings: RPMI8226 myeloma viability, higher = more signal;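 further: cells grown under basal conditions without added stimulus; test concentration not given here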
[6] = basal HepG2 mitochondrial membrane potential changes, profiling panel, cell-based, JC-1 fluorescence, 24 h, 100 nL compound (AID 1167); settings: higher = more signal; further: test concentration not given here
[7] = basal 3T3-L1 adipocyte mitochondrial potential changes, profiling panel, cell-based, JC-1 fluorescence, 3T3-L1 adipocytes, 24 h, 100 nL compound (AID 1168); settings: JC-1 mitochondrial fluorescence, higher = more signal, called active from +8 up or from −8 down; further: test concentration not given here
[8] = basal RPMI8226 mitochondrial membrane potential changes, profiling panel, cell-based, JC-1 fluorescence, 24 h, 100 nL compound (AID 1169); settings: RPMI8226 myeloma, JC-1 mitochondrial potential fluorescence, higher = more signal; further: test concentration not given here
[9] = basal MM1S mitochondrial membrane potential changes, profiling panel, cell-based, JC-1 fluorescence, 24 h, 100 nL compound (AID 1170); settings: higher = more signal; further: test concentration not given here
[10] = A549 lung cancer cell viability effects, profiling panel, resazurin fluorescence, 24 h, PK04 Diversity Set (AID 1171); settings: higher = more signal, called active from +8 up or from −8 down; further: test concentration not given here
[11] = HepG2 liver cancer cell viability effects, profiling panel, resazurin fluorescence, 24 h, PK04 Diversity Set (AID 1172); settings: higher = more signal; further: test concentration not given here
[12] = basal S. cerevisiae growth modulation, no modifier, primary screen, OD600, strain BY4716, 24 h, basal condition (AID 1173); settings: OD600, 24 h, higher = more signal, called active from +8 up or from −8 down
[13] = MM1S myeloma cell viability, profiling panel, resazurin fluorescence, basal, 24 h, PK04 Diversity Set (AID 1174); settings: higher = more signal, called active from +8 up or from −8 down;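 further: MM1S multiple myeloma cell line; test concentration not given here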
[14] = target: Dihydroorotate dehydrogenase (quinone), mitochondrial (Plasmodium falciparum (isolate 3D7)) (UniProt Q08210); experiment: PfDHODH enzyme inhibitors, primary screen, biochemical, C-terminal His tag, absorbance 600 nm (AID 1175); settings: DCIP absorbance 600 nm, higher = more signal, called active from +8 up or from −8 down;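 further: recombinant parasite enzyme with a five histidine tag at its C terminus; test concentration not given here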
Chain of Dihydroorotate dehydrogenase (quinone), mitochondrial (Plasmodium falciparum (isolate 3D7)) (Q08210 whole entry, looked up): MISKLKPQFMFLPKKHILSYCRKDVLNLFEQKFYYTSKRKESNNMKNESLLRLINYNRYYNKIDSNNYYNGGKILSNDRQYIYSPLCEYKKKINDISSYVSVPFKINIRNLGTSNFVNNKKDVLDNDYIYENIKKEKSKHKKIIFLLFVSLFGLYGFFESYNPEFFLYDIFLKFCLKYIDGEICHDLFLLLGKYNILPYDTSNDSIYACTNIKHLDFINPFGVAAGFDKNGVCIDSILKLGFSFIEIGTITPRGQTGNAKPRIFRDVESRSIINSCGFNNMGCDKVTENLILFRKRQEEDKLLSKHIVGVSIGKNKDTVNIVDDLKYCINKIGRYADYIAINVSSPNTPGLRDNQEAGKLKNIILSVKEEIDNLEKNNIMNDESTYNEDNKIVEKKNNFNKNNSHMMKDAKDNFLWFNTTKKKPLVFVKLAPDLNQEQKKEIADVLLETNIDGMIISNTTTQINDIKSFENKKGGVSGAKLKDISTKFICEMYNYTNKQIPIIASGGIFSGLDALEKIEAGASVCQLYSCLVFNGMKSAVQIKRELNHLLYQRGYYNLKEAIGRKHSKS

[15] = P. aeruginosa biofilm formation inhibitors, primary screen, strain PAO1, LB-PBS medium, absorbance 600 nm (AID 1176); further: test concentration not given here; settings: P. aeruginosa PAO1 growth/biofilm, A600, 12 h; higher = more signal
[16] = S. cerevisiae RM11-1a growth modifiers, primary screen, strain RM11-1a, OD600, basal, 24 h (AID 1177); settings: OD600, 24 h, higher = more signal, called active from +8 up or from −8 down;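 further: cultures grown under basal conditions with no added stressor; test concentration not given here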
[17] = E. coli acrAB mutant growth effects, primary screen, E. coli filamentation inducers, strain DRC39, OD650, 24 h (AID 1178); settings: higher = more signal, called active from +8 up or from −8 down;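 further: growth measured as culture turbidity by optical density at 650 nm; test concentration not given here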
[18] = E. coli acrAB mutant growth effects, primary screen, E. coli filamentation inducers, strain DRC39, OD650, 48 h (AID 1179);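 further: screen aims at cell division blockers that make cells filament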; settings: E. coli DRC39 delta-acrAB growth, higher = more signal, called active from +8 up or from −8 down
[19] = RPMI8226 myeloma cell viability, profiling panel, resazurin fluorescence, basal, 24 h, PK04 Diversity Set (AID 1180); settings: higher = more signal;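 further: RPMI8826 multiple myeloma cell line at 5000 cells per well; test concentration not given here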
[20] = target: E3 ubiquitin-protein ligase XIAP (Homo sapiens) (UniProt P98170); experiment: XIAP binders, primary screen, biophysical, small-molecule microarray, fluorescence 635 nm (AID 1181); settings: small-molecule microarray binding, higher = more signal;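 further: score merges 667 nm emission and signal to noise over triplicate slides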
Chain of E3 ubiquitin-protein ligase XIAP (Homo sapiens) (P98170 whole entry, looked up): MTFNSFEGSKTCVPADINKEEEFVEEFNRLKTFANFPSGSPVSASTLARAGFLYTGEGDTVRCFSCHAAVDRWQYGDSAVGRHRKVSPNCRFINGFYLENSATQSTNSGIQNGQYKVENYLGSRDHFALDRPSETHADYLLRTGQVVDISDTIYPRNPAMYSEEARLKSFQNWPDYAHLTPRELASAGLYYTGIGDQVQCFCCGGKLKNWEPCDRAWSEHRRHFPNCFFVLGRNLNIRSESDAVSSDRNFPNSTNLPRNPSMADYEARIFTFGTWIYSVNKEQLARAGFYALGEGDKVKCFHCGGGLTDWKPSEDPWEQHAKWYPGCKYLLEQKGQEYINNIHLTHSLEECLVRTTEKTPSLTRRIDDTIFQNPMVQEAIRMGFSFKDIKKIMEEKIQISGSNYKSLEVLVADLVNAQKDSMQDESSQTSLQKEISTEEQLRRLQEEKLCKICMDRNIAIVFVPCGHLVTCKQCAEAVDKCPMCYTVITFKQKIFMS

SMILES	z-score [1]	z-score [2]	z-score [3]	z-score [4]	z-score [5]	z-score [6]	z-score [7]	z-score [8]	z-score [9]	z-score [10]	z-score [11]	z-score [12]	z-score [13]	composite z-score [14]	z-score [15]	z-score [16]	z-score [17]	z-score [18]	z-score [19]	composite z-score [20]
O=c1n(-c2ccccc2)c(=O)n2n1CC[C@@H]1C(=NOCc3ccccc3)[C@H]3O[C@H]3[C@@H](O)[C@@H]12	0.172	-0.915	0.251	-0.232	0.169	-0.406	-0.78 (inactive)	-0.0915	-0.531	-1.08 (inactive)	-1.28	-0.274 (inactive)	-0.503 (inactive)	-3.02 (inactive)	-0.0485 (inactive)	-0.249 (inactive)	-0.792 (inactive)	-0.604 (inactive)	-1.12	-0.0026
CCc1cc2c(nc1CC)CCN(CCC(C)=NO[C@@H](C)c1cn([C@H](CO)Cc3ccccc3)nn1)C2	0.669	0.367	1.8	0.73	0.18	2.44	0.254 (inactive)	-0.279	-0.525	0.0367 (inactive)	-0.301	-0.841 (inactive)	-1.79 (inactive)	-1.3 (inactive)	-0.218 (inactive)	0.804 (inactive)	0.294 (inactive)	0.67 (inactive)	0.659	-0.0602
CCOC(=O)[C@H](Cc1ccccc1)NC(=O)CCC1CC(OC(=O)NCCc2ccc(F)cc2)CC2(CCCC(COC(=O)NCCCN3CCCC3=O)O2)O1 (stereo not given in full)	1.57	-0.0501	0.43	0.356	-0.335	0.668	-0.182 (inactive)	0.437	-1.09	-0.972 (inactive)	-0.0038	-0.196 (inactive)	0.374 (inactive)	-1.73 (inactive)	0.781 (inactive)	-1.25 (inactive)	-0.198 (inactive)	-0.926 (inactive)	0.898	-0.0622
COC(=O)CC=C[C@@H](C)[C@@H]1C=C[C@H](O)[C@@H](CO)O1	-0.864	-1.02	-0.008	0.667	-0.932	0.295	-0.875 (inactive)	-0.229	-0.433	-0.554 (inactive)	-0.118	0.626 (inactive)	-3.24 (inactive)	0.35 (inactive)	0.274 (inactive)	0.86 (inactive)	0.439 (inactive)	0.483 (inactive)	-1.28	0.0727
CCOC(=O)[C@H](CC(C)C)NC(=O)CCC1CC(OC(=O)NCc2cccc3ccccc23)CC2(CCCC(COC(=O)NCCCN3CCCC3=O)O2)O1 (stereo not given in full)	0.367	1.15	-0.839	-0.0471	-1.31	0.106	-0.636 (inactive)	-0.555	-1.15	0.489 (inactive)	0.281	-0.761 (inactive)	0.826 (inactive)	0.0067 (inactive)	-0.47 (inactive)	0.209 (inactive)	-0.134 (inactive)	0.323 (inactive)	-0.241	-0.104
CC(C)(C)N1C(=O)[C@H]2[C@H]3[C@H](O)[C@H](O)CC(=O)[C@H]3CC[C@H]2C1=O	-0.568	0.372	0.258	-1	-0.27	0.192	-0.445 (inactive)	0.651	-0.512	-0.644 (inactive)	-0.915	-0.573 (inactive)	0.319 (inactive)	0.236 (inactive)	-0.908 (inactive)	0.143 (inactive)	-0.403 (inactive)	-0.738 (inactive)	-0.383	-0.0378
COc1ccc(O[C@H]2C=C[C@@H](c3ccccc3)O[C@@H]2CON=C(C)CCN2CCc3nc(-c4ccccc4)c(-c4ccccc4)cc3C2)cc1	0.437	0.133	0.59	-1.65	-0.439	4.95	-1.39 (inactive)	0.965	-0.214	0.621 (inactive)	0.449	-0.606 (inactive)	-0.159 (inactive)	0.503 (inactive)	0.135 (inactive)	1.21 (inactive)	-0.166 (inactive)	-1.89 (inactive)	0.382	-0.0536
CCOC(=O)[C@H](CC(C)C)NC(=O)CCC1CC(OC(=O)NCc2cccc3ccccc23)CC2(CCCC(COC(=O)NCCC(C)C)O2)O1 (stereo not given in full)	2.25	0.944	0.312	-3.2	-1.05	0.162	0.199 (inactive)	-0.17	-1.27	0.169 (inactive)	0.232	-2.17 (inactive)	0.771 (inactive)	-2.64 (inactive)	0.131 (inactive)	-3.91 (inactive)	-0.259 (inactive)	-0.457 (inactive)	-0.286	0.117
CCOC(=O)C1=NO[C@@]2(C=C(Br)C3(OCCCO3)[C@H]3O[C@H]32)C1	-0.433	0.672	0.0307	0.777	-0.468	0.448	0.139 (inactive)	-0.723	0.308	-0.542 (inactive)	-0.68	-0.303 (inactive)	-0.227 (inactive)	0.552 (inactive)	0.356 (inactive)	0.227 (inactive)	0.58 (inactive)	0.643 (inactive)	-0.249	0.0657
COc1ccc(O[C@H]2C=C[C@@H](c3ccccc3)O[C@@H]2COC(=O)CCC(C)=NO[C@@H]2O[C@H](COC(C)=O)[C@@H](OC(C)=O)[C@H](OC(C)=O)[C@H]2OC(C)=O)cc1	-0.502	0.0711	-0.574	-0.794	-0.433	-1.05	-0.882 (inactive)	0.722	-0.375	0.363 (inactive)	0.0729	1.64 (inactive)	-0.169 (inactive)	0.671 (inactive)	-0.585 (inactive)	1.37 (inactive)	0.486 (inactive)	0.167 (inactive)	0.111	0.461
CCOC(=O)[C@H](Cc1ccccc1)NC(=O)CCC1CC(OC(=O)NCc2cccc3ccccc23)CC2(CCCC(COC(=O)NCC(c3ccccc3)c3ccccc3)O2)O1 (stereo not given in full)	1.15	-0.0155	-0.808	-3.22	0.632	0.353	-0.151 (inactive)	-0.107	-0.886	1.36 (inactive)	0.812	-0.38 (inactive)	0.923 (inactive)	-0.305 (inactive)	-0.163 (inactive)	-0.714 (inactive)	-0.371 (inactive)	-0.661 (inactive)	1.27	0.0655
C#CCCCON=C1C[C@@H](O)[C@@H](O)[C@@H]2[C@@H]3C(=O)N(C(C)(C)C)C(=O)[C@@H]3CC[C@@H]12	-0.145	-0.619	-0.486	0.154	0.381	-0.465	-0.286 (inactive)	-0.0943	-0.283	-0.152 (inactive)	-0.202	0.595 (inactive)	-1.24 (inactive)	0.289 (inactive)	0.0001 (inactive)	0.438 (inactive)	-0.35 (inactive)	-0.278 (inactive)	0.0444	-0.0939
COc1ccc(COC(=O)NN=C2C[C@@H](O)[C@@H](O)[C@@H]3[C@@H]4C(=O)N(Cc5ccccc5)C(=O)[C@@H]4CC[C@H]23)cc1	0.203	0.649	-0.462	0.451	-1.27	0.646	-0.585 (inactive)	0.365	-0.592	1.03 (inactive)	1.35	0.3 (inactive)	1.28 (inactive)	-0.307 (inactive)	0.07 (inactive)	-0.629 (inactive)	0.426 (inactive)	-0.463 (inactive)	0.635	0.152
CO[C@H]1COC(=O)CC=C[C@@H](C)[C@H](NS(=O)(=O)c2ccc(C)cc2)COC(=O)CCC[C@@H]1C	0.379	1.15	-0.179	0.339	0.229	-0.3	-0.134 (inactive)	0.112	-0.58	0.478 (inactive)	0.703	-0.99 (inactive)	1.01 (inactive)	-0.242 (inactive)	-0.361 (inactive)	-0.5 (inactive)	0.0468 (inactive)	0.0191 (inactive)	0.545	0.0797
CC(C)CON=C1C[C@@H](O)[C@@H](O)[C@@H]2[C@@H]3C(=O)N(C[C@@H]4CCCO4)C(=O)[C@@H]3CC[C@@H]12	0.18	-0.149	-0.622	-0.61	-0.923	-0.49	0.977 (inactive)	-0.258	-0.0595	0.266 (inactive)	-0.192	0.526 (inactive)	0.22 (inactive)	-0.223 (inactive)	0.152 (inactive)	-0.541 (inactive)	0.276 (inactive)	0.663 (inactive)	1.15	-0.266
CC(C)CCN1CCc2nc(COc3ccccc3)c3c(c2C1)CO[C@@H](C)C3	-0.304	-0.225	0.665	0.246	-0.396	1.66	-0.000112 (inactive)	-0.724	1.09	-0.0622 (inactive)	-0.226	-0.83 (inactive)	0.291 (inactive)	0.0368 (inactive)	0.462 (inactive)	0.288 (inactive)	1.1 (inactive)	-0.341 (inactive)	0.327	-0.161
O=C1C[C@@H](O)[C@@H](O)[C@@H]2[C@@H]3C(=O)N(Cc4ccc5c(c4)OCO5)C(=O)[C@@H]3CC[C@H]12	0.474	1.46	0.517	0.0737	-0.0121	-0.0331	-0.221 (inactive)	0.522	1.37	-0.0495 (inactive)	0.201	0.0442 (inactive)	-0.0254 (inactive)	-0.564 (inactive)	-0.0121 (inactive)	-0.545 (inactive)	-0.494 (inactive)	-0.389 (inactive)	-0.0372	-0.152
